According to PubChem BioAssay (Tox21):
Results filed as inconclusive are left out. Calls of active or inactive are those of the source. Unless noted, the call rests on the fitted dose curve; in most records, active means well fitted curve in the direction sought with a large enough effect in the repeat runs; inconclusive means weak or mixed curves; inactive means no such curve, though single readings can be large; an effect the other way counts as inactive or inconclusive.

Assays:
[1] = qHTS assay for small molecule agonists of the p53 signaling pathway (AID 651631; calls by dose curve; further: nearly all actives have a fitted effect of over 15% in size)
Outline: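 Testing took place in human colorectal HCT-116 cells with stable p53RE-driven beta-lactamase. After 16 h of compound exposure at 37 °C, a FRET substrate was added and fluorescence recorded 2 h later.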

[2] = qHTS assay for small molecule agonists of the p53 signaling pathway - cell viability (AID 651633; calls by dose curve; further: series mostly up to about 83 µM; nearly all actives have a fitted effect of over 30% in size)
Outline: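 Viability counter-read: CellTiter-Glo luminescence (30 min, room temperature) in the same p53RE-bla plates. These plates had been exposed to compounds for 16 h at 37 C.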

[3] = qHTS assay for small molecules that induce genotoxicity in human embryonic kidney cells expressing luciferase-tagged ATAD5 - cell viability (AID 651634; calls by dose curve; further: nearly all actives have a fitted effect of over 25% in size)
Outline: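 HEK293T cells carrying luciferase-tagged ATAD5, 2,000 cells/well, exposed to compound for 15.5 hr at 37C. Viability read as live-cell protease activity by CellTiter-Fluor fluorescence after 30 min at 37C.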

[4] = qHTS assay for small molecule disruptors of the mitochondrial membrane potential - cell viability (AID 720634; calls by dose curve;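 further: human HepG2 liver cancer cells; series mostly up to about 83 µM; nearly all actives have a fitted effect of over 20% in size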)
Outline: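 HepG2 cells, 2,000 per well, attached overnight, then treated 1 hr at 37 C, 5% CO2. Viability read as ATP by CellTiter-Glo luminescence after 30 min at room temperature. Read in the same wells as the m-MPI membrane-potential dye assay.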

[5] = qHTS assay to test for compound auto fluorescence at 590 nm (red) in HepG2 cells (AID 720674)
Outline: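 We screened compounds on adherent HepG2 cells, incubating them for an hour at 37 C in 5% CO2 before reading emission at 590 nm under 540 nm excitation; values reflect equivalence to Rose Bengal sodium fluorescence.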

[6] = qHTS assay to test for compound auto fluorescence at 535 nm (green) in HepG2 cells (AID 720675)
[7] = qHTS assay to test for compound auto fluorescence at 460 nm (blue) in HEK293 cells (AID 720678)
Outline: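 Blue-channel (Ex/Em 405/460 nm) intensity measured in HEK293 cultures after overnight compound exposure at 37C; signal expressed relative to triamterene. Cells plated 2,000 per well in 10% dialyzed FBS medium and allowed 4-5 hr to attach.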

[8] = qHTS assay to test for compound auto fluorescence at 590 nm (red) in HEK293 cells (AID 720679)
Outline: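 Red-channel autofluorescence (Ex/Em 540/590 nm; Rose Bengal sodium reference) was measured after overnight 37C, 5% CO2 exposure of attached HEK293 cells, 2,000 per well in medium with 10% dialyzed FBS.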

[9] = qHTS assay to test for compound auto fluorescence at 535 nm (green) in HEK293 cells (AID 720680)
[10] = qHTS assay to test for compound auto fluorescence at 460 nm (blue) in HEK293 cell free culture (AID 720681)
Outline: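 Blue fluorescence (Ex 405/Em 460 nm, triamterene-equivalent) was read immediately after pin transfer of compound or DMSO into medium (DMEM, 10% FBS) without cells.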

[11] = qHTS assay to test for compound auto fluorescence at 535 nm (green) in HEK293 cell free culture (AID 720682)
Outline: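 DMEM + 10% FBS, cell-free; cpd or DMSO pinned in; Ex485/Em535 read; output as fluorescein-equivalent signal.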

[12] = qHTS assay to test for compound auto fluorescence at 590 nm (red) in HEK293 cell free culture (AID 720683)
Outline: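 Red-channel autofluorescence of compounds in culture medium (DMEM, 10% FBS), no cells, measured at 540/590 nm. Rose Bengal sodium is the reference fluorophore for equivalence.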

[13] = qHTS assay to test for compound auto fluorescence at 590 nm (red) in HepG2 cell free culture (AID 720684)
Outline: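 Plate contents were MEM with 10% FBS plus test compound or DMSO, no cells. Fluorescence was recorded with 540 nm excitation and 590 nm emission.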

[14] = qHTS assay to test for compound auto fluorescence at 460 nm (blue) in HepG2 cell free culture (AID 720685)
Outline: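 Compound (23 nL) or DMSO pinned into cell-free MEM with 10% FBS; blue fluorescence read at 405/460 nm excitation/emission, expressed as auto-fluorescence equivalency to triamterene.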

[15] = qHTS assay to test for compound auto fluorescence at 535 nm (green) in HepG2 cell free culture (AID 720686)
[16] = target: Glucocorticoid receptor (Homo sapiens) (UniProt P04150); assay: qHTS assay to identify small molecule agonists of the glucocorticoid receptor (GR) signaling pathway (AID 720691; active means well fitted activation curve with a large enough effect in the signal ratio in the repeat runs, not every such curve was filed as active; the % refers to the signal ratio)
Sequence of Glucocorticoid receptor (Homo sapiens) (P04150 whole entry, looked up): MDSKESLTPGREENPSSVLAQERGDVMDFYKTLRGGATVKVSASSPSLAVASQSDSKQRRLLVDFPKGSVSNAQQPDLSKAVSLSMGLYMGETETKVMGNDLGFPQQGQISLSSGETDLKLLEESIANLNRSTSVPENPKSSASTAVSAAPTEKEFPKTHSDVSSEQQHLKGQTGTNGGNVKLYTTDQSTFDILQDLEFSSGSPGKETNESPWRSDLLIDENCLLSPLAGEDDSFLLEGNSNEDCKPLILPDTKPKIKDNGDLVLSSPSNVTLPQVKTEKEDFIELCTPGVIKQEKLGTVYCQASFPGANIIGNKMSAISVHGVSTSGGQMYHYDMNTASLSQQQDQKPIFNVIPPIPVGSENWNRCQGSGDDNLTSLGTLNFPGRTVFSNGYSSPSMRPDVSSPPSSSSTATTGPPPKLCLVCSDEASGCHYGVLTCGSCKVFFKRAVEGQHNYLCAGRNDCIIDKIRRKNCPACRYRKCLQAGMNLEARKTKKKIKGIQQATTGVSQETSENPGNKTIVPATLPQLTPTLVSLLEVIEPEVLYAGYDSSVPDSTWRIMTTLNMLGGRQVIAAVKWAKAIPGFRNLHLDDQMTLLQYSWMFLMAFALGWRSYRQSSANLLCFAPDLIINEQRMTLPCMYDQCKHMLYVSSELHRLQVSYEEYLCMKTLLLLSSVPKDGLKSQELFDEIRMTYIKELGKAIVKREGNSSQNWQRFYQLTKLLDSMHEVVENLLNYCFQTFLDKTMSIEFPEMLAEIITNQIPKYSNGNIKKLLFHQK
Outline: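 GR-bla HeLa cells carrying a GRE-driven beta-lactamase reporter, exposed to compounds for 18 h at 37 C. Reporter activation read as fluorescence after 2 h with LiveBLAzer B/G FRET substrate at room temperature.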

[17] = target: Glucocorticoid receptor (Homo sapiens) (UniProt P04150); assay: qHTS assay to identify small molecule antagonists of the glucocorticoid receptor (GR) signaling pathway (AID 720692; active means well fitted inhibition curve with a large enough effect in the signal ratio in the repeat runs, not every such curve was filed as active; the % refers to the signal ratio)
Outline: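 GR-bla HeLa cells carrying a GRE-driven beta-lactamase reporter received compound after 4 h plating, then dexamethasone (5 nM final). After 18 h at 37C, the FRET substrate was loaded for 2 h at room temperature and fluorescence read.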

[18] = qHTS assay for small molecule disruptors of the mitochondrial membrane potential (AID 720635)
Outline: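 Mitochondrial membrane potential tracked with Mito-MPS dye, red aggregates (ex 540/em 590 nm) against green monomers (ex 490/em 535 nm). Compound treatment 1 hr at 37C, dye 30 min in HepG2.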

[19] = qHTS assay to test for compound auto fluorescence at 460 nm (blue) in HepG2 cells (AID 720687)
Outline: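 Blue-channel autofluorescence (Ex/Em 405/460 nm, triamterene-equivalent) was measured after 1 hr compound exposure at 37 C, 5% CO2. Cells were HepG2, plated overnight at 37 C in MEM plus 10% FBS.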

[20] = qHTS assay for small molecules that induce genotoxicity in human embryonic kidney cells expressing luciferase-tagged ATAD5 (AID 651632); further: nearly all actives have a fitted effect of over 15% in size
Outline: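 HEK293T cells carrying luciferase-tagged ATAD5 were given compound or DMSO vehicle and incubated 16 hr at 37C, 5% CO2. Luciferase activity was read after 30 min at room temperature with Amplite; a rise signals genotoxic stress.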
On the % scale 0 is the no-effect control and ±100 the full control effect.

CN(C(=O)CCCOc1ccc2[nH]c(=O)ccc2c1)C1CCCCC1
inactive: Potency [1] | Potency [2] | Potency [3] | Potency [4] | outcome [5] | outcome [6] | Potency [7] | outcome [8] | outcome [9] | Potency [10] | outcome [11] | outcome [12] | outcome [13] | Potency [14] | outcome [15] | Potency [16] | Potency [17]

Cc1ccc(C)o1
inactive: Potency [1] | Potency [2] | Potency [3] | Potency [4] | Potency [18] | outcome [5] | Potency [7] | outcome [8] | outcome [9] | outcome [11] | outcome [12] | outcome [13] | Potency [14] | outcome [15] | Potency [16] | Potency [17]

O=C(O)C1CCC(C(=O)O)CC1 (stereo not drawn)
inactive: Potency [1] | Potency [2] | Potency [3] | Potency [4] | outcome [5] | outcome [6] | Potency [7] | outcome [8] | outcome [9] | outcome [12] | outcome [13] | Potency [19] | Potency [16] | Potency [17]

CC(C)CC=O
inactive: Potency [1] | Potency [2] | Potency [3] | Potency [4] | outcome [5] | outcome [6] | Potency [7] | outcome [8] | outcome [9] | Potency [10] | outcome [11] | outcome [12] | outcome [13] | Potency [14] | outcome [15] | Potency [19] | Potency [16] | Potency [17]

CC/C(=C\C(=N/O)C(N)=O)C(C)[N+](=O)[O-] (stereo not drawn)
inactive: Potency [1] | Potency [20] | Potency [3] | Potency [4] | outcome [5] | outcome [6] | Potency [7] | outcome [8] | outcome [9] | Potency [10] | outcome [11] | outcome [12] | outcome [13] | Potency [14] | outcome [15] | Potency [19] | Potency [16] | Potency [17]

Cn1c(=O)c2c(ncn2CC(O)CO)n(C)c1=O (stereo not drawn)
inactive: Potency [1] | Potency [20] | Potency [3] | Potency [4] | Potency [18] | fluorescence, relative to Rose Bengal [5] 0.442% [at 18.6 µM] | fluorescence, % of fluorescein control [6] -0.21% [at 18.6 µM] | fluorescence, % of triamterene [7] -0.206% [at 18.6 µM] | fluorescence, % of fluorescent control [8] -0.424% [at 18.6 µM] | fluorescence, % of fluorescent control [10] -0.0654% [at 18.6 µM] | activity change [11] -0.0177% [at 18.6 µM] | fluorescence, % of fluorescent control [12] 0.293% [at 18.6 µM] | fluorescence, % of Rose Bengal [13] -0.139% [at 18.6 µM] | fluorescence, % of fluorescein control [15] -0.0139% [at 18.6 µM] | Potency [16] | Potency [17]

CCCCOC(O)CC (stereo not drawn)
inactive: Potency [1] | Potency [20] | Potency [3] | Potency [4] | Potency [18] | outcome [5] | outcome [6] | Potency [7] | outcome [8] | outcome [9] | Potency [10] | outcome [11] | outcome [12] | outcome [13] | Potency [14] | outcome [15] | Potency [19] | Potency [16] | Potency [17]
